Results filed as inconclusive are left out. Entries that show only a call come without a potency. The source made the active and inactive calls. Calls come from the whole dose curve; as a rule, active = well fitted inhibition curve with a large enough effect; inconclusive = small, poorly fitted or top-dose-only effect; inactive = no such curve, though single readings can be large or run the other way.
Assay: qHTS to identify inhibitors of the type 1 interferon - major histocompatibility complex class I in skeletal muscle: Secondary screen by immunofluorescence; note: nearly all actives have a fitted effect of over 70% in size
Details: C25cl48 myoblasts, IFN-b induced HLA-ABC immunofluorescence, 24 h, Viability; series mostly up to 49.8 µM
Method in brief: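 HLA-ABC immunofluorescence, with nuclear and cell-body stains, was quantified by laser scanning cytometry. Read-out followed 24 h of IFN-beta (4.0 ng/ml) stimulation of C25cl48 human myoblasts with compounds titrated 1:3 over 11 points from 50 uM, with ruxolitinib as inhibitor control.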
Potency is the fitted concentration of half-maximal effect.

Compound	Potency
NS(=O)(=O)OC[C@@H]1C[C@@H](n2ccc3c(N[C@H]4CCc5ccccc54)ncnc32)C[C@@H]1O	inactive
COc1cccc2c1C(=O)c1c(O)c3c(c(O)c1C2=O)C[C@@](O)(/C(CO)=N/NC(=O)CCCCCN1C(=O)C=CC1=O)C[C@@H]3O[C@H]1C[C@H](N)[C@H](O)[C@H](C)O1	inactive
C[C@H](NC(=O)/C(C#N)=C/c1cccc(Br)n1)c1ccccc1	12.9 µM (active)
CCc1cc(C(N)=O)ccc1-n1nc(C(C)C)c2c(-n3cnc(-c4cnn(C)c4)c3)ccnc21	inactive
CC1(C)CC(=O)c2c(C(F)(F)F)nn(-c3ccc(C(N)=O)c(NC4CCC(O)CC4)c3)c2C1 (stereo unspecified)	inactive
Cc1ccc2nc(NCCN)c3ncc(C)n3c2c1	inactive
CC1=C(CO)C(=O)O[C@@H]([C@@H](C)[C@H]2CC[C@H]3[C@@H]4C[C@H]5O[C@]56[C@@H](O)C=CC(=O)[C@]6(C)[C@H]4CC[C@]23C)C1	2.05 µM (active)
COc1nnc2ccc(N3CCC(c4ccc(OCCN5CCN(C)C(=O)[C@H]5C)cc4)CC3)nn12	inactive
CC(C)c1cc(CNc2nc(Nc3cc(C4CC4)[nH]n3)cc(N3CCN(C)CC3)n2)on1	inactive
O=C(Nc1cn[nH]c1-c1nc2ccc(CN3CCOCC3)cc2[nH]1)NC1CC1	inactive
N#CC[C@H](C1CCCC1)n1cc(-c2ncnc3[nH]ccc23)cn1	inactive
CC(C)c1cc(C(=O)N2Cc3ccc(CN4CCN(C)CC4)cc3C2)c(O)cc1O	inactive
CCc1c2c(nc3ccc(O)cc13)-c1cc3c(c(=O)n1C2)COC(=O)[C@]3(O)CC	inactive
C[C@H]1C[C@@H]2[C@H]([C@@H](O)C[C@@]3(C)[C@H]2CC[C@]3(O)C(=O)CO)[C@@]2(C)C=CC(=O)C=C12	inactive
CO[C@@H]1[C@@H](O)[C@H](O)[C@@H](n2c3c(Cl)cccc3c3c4c(c5c6cccc(Cl)c6[nH]c5c32)C(=O)NC4=O)O[C@H]1CO	inactive
COc1c(C)cnc(Cn2cnc3c(Cl)nc(N)nc32)c1C	inactive
O=C(/C=C/c1ccc(CN(CCO)CCc2c[nH]c3ccccc23)cc1)NO	inactive
CCS(=O)(=O)N1CC(CC#N)(n2cc(-c3ncnc4[nH]ccc34)cn2)C1	inactive

Compound	Potency
CN(Cc1ccc(/C=C/C(=O)NO)cc1)CC12CC3CC(CC(C3)C1)C2	inactive
CCCOc1ccc2nc(NC(=O)OC)[nH]c2c1	inactive
CNC(=O)c1ccc(Nc2ncc(C(F)(F)F)c(NCc3nccnc3N(C)S(C)(=O)=O)n2)cc1	inactive
CCS(=O)(=O)Nc1ccc(Oc2ccc(F)cc2F)c(-c2cn(C)c(=O)c3[nH]ccc23)c1	inactive
CCOc1cc2ncc(C#N)c(Nc3ccc(F)c(Cl)c3)c2cc1NC(=O)/C=C/CN(C)C	16.2 µM (active)
CCOC(=O)N1CCN(/[N+]([O-])=N/Oc2ccc([N+](=O)[O-])cc2[N+](=O)[O-])CC1	14.5 µM (active)
CN(C)Cc1c(C(=O)NCCOc2ccc(C(=O)NO)cc2)oc2ccccc12	inactive
C=CCNC1=C2C[C@@H](C)C[C@H](OC)[C@H](O)[C@@H](C)/C=C(\C)[C@H](OC(N)=O)[C@@H](OC)/C=C\C=C(/C)C(=O)NC(=CC1=O)C2=O	inactive
Cc1cc(Nc2cc(NC(=O)c3c(Cl)cccc3Cl)ccn2)nc(N)n1	inactive
C#Cc1cccc(Nc2ncnc3cc(OC)c(OCCCCCCC(=O)NO)cc23)c1	inactive
C=C1C(=O)O[C@@H]2[C@H]3O[C@]3(C)CCC=C(C)CC[C@@H]12	8.14 µM (active)
CC[C@]1(O)C[C@H]2CN(CCc3c([nH]c4ccccc34)[C@@](C(=O)OC)(c3cc4c(cc3OC)N(C=O)[C@H]3[C@@](O)(C(=O)OC)[C@H](OC(C)=O)[C@]5(CC)C=CCN6CC[C@]43[C@@H]65)C2)C1	inactive
O=C(/C=C\n1cnc(-c2cc(C(F)(F)F)cc(C(F)(F)F)c2)n1)NNc1cnccn1	inactive
CCN(CC)CCOc1ccc(Nc2ncc3cc(-c4c(Cl)cccc4Cl)c(=O)n(C)c3n2)cc1	9.13 µM (active)
CC(/C=C/C(=O)NO)=C\[C@@H](C)C(=O)c1ccc(N(C)C)cc1	inactive
CC(=O)Nc1ccc([C@H](C)C(=O)Nc2ncc(C(C)C)s2)cc1	inactive
O=C1NCCc2[nH]c(-c3ccncc3)cc21	inactive
COCCN1CCN(Cc2ccc(-c3n[nH]c4c3C(=O)c3c(NC(=O)NN5CCOCC5)cccc3-4)cc2)CC1	20.5 µM (active)

— PubChem BioAssay AID1347414 (National Center for Advancing Translational Sciences (NCATS), 2020)
